From PubChem BioAssay (NCI)
Compounds without any hit were thinned out: in the full panel of roughly 83,000, 20% have a hit.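 Compound tested at a single concentration for 48 hours in 96-well plates; a percent growth value below 10 was scored as active.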 Active and inactive are the calls of the source.

Key:
Assay in all cases: NCI-60 one-dose screen, 48 h (100 = growth as untreated, 0 = no growth, -100 = all killed)
Settings in all cases: 10 µM
NCI-H23 lung = tested on: NCI-H23 lung
NCI-H226 lung = tested on: NCI-H226 lung
NCI-H322M lung = tested on: NCI-H322M lung
HOP-62 NSCLC = tested on: HOP-62 NSCLC
NCI-H460 lung = tested on: NCI-H460 lung
HOP-92 NSCLC = tested on: HOP-92 NSCLC
NCI-H522 lung = tested on: NCI-H522 lung
A549/ATCC NSCLC = tested on: A549/ATCC NSCLC
786-0 renal = tested on: 786-0 renal
COLO 205 colon = tested on: COLO 205 colon

Measured: growth

O=C(N/N=C/c1ccccc1O)c1ccccc1
inactive: NCI-H23 lung 41.3% | NCI-H226 lung 27.2% | NCI-H322M lung 34.3% | HOP-62 NSCLC 38.9% | A549/ATCC NSCLC 38.7% | 786-0 renal 17.9% | COLO 205 colon 19.3%
active: NCI-H460 lung 9.53% | HOP-92 NSCLC 7.78% | NCI-H522 lung -4.7%

Cc1ccc(/C=C2\CN(Cc3cn(CCNc4ccnc5cc(Cl)ccc45)nn3)C/C(=C\c3ccc(C)cc3)C2=O)cc1
active: NCI-H23 lung -26.8% | NCI-H226 lung -66.9% | NCI-H322M lung 5.6% | HOP-62 NSCLC -64.5% | NCI-H460 lung -51% | HOP-92 NSCLC -42.6% | NCI-H522 lung -49.5% | A549/ATCC NSCLC -17.2% | 786-0 renal -36% | COLO 205 colon -66.7%

CCC(OC(=O)CC(C)C)c1ccccc1 (stereo not given)
inactive: NCI-H23 lung 98.8% | NCI-H226 lung 89.4% | NCI-H322M lung 93.3% | HOP-62 NSCLC 96.3% | NCI-H460 lung 105% | HOP-92 NSCLC 92.8% | NCI-H522 lung 71.8% | A549/ATCC NSCLC 80.6% | 786-0 renal 95.2% | COLO 205 colon 107%

COc1cccc2c1O/C(=C\c1ncc([N+](=O)[O-])n1C)C2=O
active: NCI-H23 lung -20.4% | NCI-H226 lung -16.4% | HOP-62 NSCLC -28.5% | NCI-H460 lung -34.1% | HOP-92 NSCLC -36.8% | NCI-H522 lung -56.8% | A549/ATCC NSCLC -23.8% | 786-0 renal -28.7% | COLO 205 colon -57.8%
inactive: NCI-H322M lung 23.9%

COc1cc(Cl)cc(-c2nn(-c3cccc(NC(=O)Nc4cccc(C(F)(F)F)c4)c3)cc2-c2ccncc2)c1
inactive: NCI-H322M lung 26.2% | HOP-62 NSCLC 15.5% | 786-0 renal 13.2%
active: NCI-H23 lung -5.1% | NCI-H226 lung 3.94% | NCI-H460 lung -6.11% | HOP-92 NSCLC -27.3% | NCI-H522 lung -18.6% | A549/ATCC NSCLC 8.08% | COLO 205 colon -31.2%

Nc1ccccc1NC(=O)CCCCCCC(=O)Nc1ccc2c(c1)/C(=C/c1ccc[nH]1)C(=O)N2
active: HOP-92 NSCLC 8.25%
inactive: NCI-H23 lung 60.7% | NCI-H226 lung 45.5% | NCI-H322M lung 40.6% | HOP-62 NSCLC 52.2% | NCI-H460 lung 27.5% | NCI-H522 lung 11.7% | A549/ATCC NSCLC 47% | 786-0 renal 38.2% | COLO 205 colon 79.4%

COc1ccc(C2C=C(c3ccc(OC)c(OC)c3)N=C3SC=CN32)c(Br)c1 (stereo not given)
inactive: NCI-H23 lung 89.3% | NCI-H226 lung 70.7% | NCI-H322M lung 87.5% | HOP-62 NSCLC 103% | NCI-H460 lung 87.5% | HOP-92 NSCLC 77.5% | NCI-H522 lung 60.8% | A549/ATCC NSCLC 82.3% | 786-0 renal 92.3% | COLO 205 colon 94.8%

COc1ccc2nc(NC(=O)Nc3c(F)cccc3F)sc2c1
inactive: NCI-H23 lung 105% | NCI-H226 lung 94% | NCI-H322M lung 99.5% | HOP-62 NSCLC 106% | NCI-H460 lung 99.3% | HOP-92 NSCLC 93.1% | NCI-H522 lung 96.8% | A549/ATCC NSCLC 96.3% | 786-0 renal 94.3% | COLO 205 colon 125%

CN1/C(=C\C(I)C(I)C2=[N+](C)c3ccccc3C2(C)C)C(C)(C)c2ccccc21 (stereo not given)
inactive: NCI-H226 lung 16.5% | NCI-H322M lung 20.9% | A549/ATCC NSCLC 11.3% | 786-0 renal 23.2%
active: NCI-H23 lung 3.16% | HOP-62 NSCLC 5.15% | NCI-H460 lung 4.27% | HOP-92 NSCLC -25.7% | NCI-H522 lung -14.1% | COLO 205 colon -20.6%

COc1cc(-c2nc3ccccc3[nH]2)ccc1OCc1nnc(-c2ccc(Br)cc2)o1
inactive: NCI-H23 lung 95.8% | NCI-H226 lung 121% | NCI-H322M lung 88.8% | HOP-62 NSCLC 106% | NCI-H460 lung 82.2% | HOP-92 NSCLC 92.6% | NCI-H522 lung 93.9% | A549/ATCC NSCLC 90.2% | 786-0 renal 90.2% | COLO 205 colon 91.2%

COc1ccc(C(=O)/C=C/c2cc(-c3ccc4c(c3)OCO4)n[nH]2)cc1OC
inactive: NCI-H23 lung 61.6% | NCI-H226 lung 39.6% | NCI-H322M lung 36.3% | HOP-62 NSCLC 51.1% | NCI-H460 lung 15.7% | HOP-92 NSCLC 55.7% | NCI-H522 lung 19.4% | A549/ATCC NSCLC 37.9% | 786-0 renal 71.7% | COLO 205 colon 56.1%

Fc1ccc(Nc2ccnc(N3CCN(c4ccnc5cc(Cl)ccc45)CC3)n2)cc1
inactive: NCI-H23 lung 44.5% | NCI-H226 lung 54% | NCI-H322M lung 65.5% | HOP-62 NSCLC 62.8% | NCI-H460 lung 38% | NCI-H522 lung 43.4% | A549/ATCC NSCLC 25% | 786-0 renal 37.1% | COLO 205 colon 34.7%
active: HOP-92 NSCLC -7.36%

COc1cc(C(=O)n2nc(N)c3c(C)cc(C)nc32)cc(OC)c1OC
inactive: NCI-H23 lung 88.8% | NCI-H226 lung 92.1% | NCI-H322M lung 88.6% | HOP-62 NSCLC 79.3% | NCI-H460 lung 89.9% | HOP-92 NSCLC 93.5% | NCI-H522 lung 41% | A549/ATCC NSCLC 55.7% | 786-0 renal 90.4% | COLO 205 colon 67.6%

Cc1ccc([P+](Cc2ccc([N+](=O)[O-])cc2)(c2ccc(C)cc2)c2ccc(C)cc2)cc1
inactive: NCI-H23 lung 41% | NCI-H226 lung 80.6% | NCI-H322M lung 69.3% | HOP-62 NSCLC 70.8% | NCI-H460 lung 60.5% | A549/ATCC NSCLC 81% | 786-0 renal 82.4%
active: HOP-92 NSCLC -19.6% | NCI-H522 lung 0.971% | COLO 205 colon 7.68%

COC(=O)c1c(C)nc(Nc2nc3ccccc3s2)nc1-c1ccc(Cl)cc1Cl
inactive: NCI-H23 lung 103% | NCI-H226 lung 102% | NCI-H322M lung 106% | HOP-62 NSCLC 97% | NCI-H460 lung 106% | HOP-92 NSCLC 107% | NCI-H522 lung 96.1% | A549/ATCC NSCLC 107% | 786-0 renal 104% | COLO 205 colon 110%

Nc1nsc(C(=O)c2ccc(O)cc2)n1
inactive: NCI-H23 lung 98.6% | NCI-H226 lung 104% | NCI-H322M lung 105% | HOP-62 NSCLC 76.4% | NCI-H460 lung 110% | HOP-92 NSCLC 88% | NCI-H522 lung 91.8% | A549/ATCC NSCLC 83.7% | 786-0 renal 117% | COLO 205 colon 106%

COc1ccc(N2CCN(c3nc(-c4ccccc4)c(C#N)c(=O)[nH]3)CC2)cc1
inactive: NCI-H23 lung 98.7% | NCI-H226 lung 107% | NCI-H322M lung 94.6% | HOP-62 NSCLC 91.8% | NCI-H460 lung 103% | HOP-92 NSCLC 92.4% | NCI-H522 lung 92.7% | A549/ATCC NSCLC 104% | 786-0 renal 103% | COLO 205 colon 102%

CCCCCCCCCCN=C(c1ccc(N(C)C)cc1)c1ccc(N(C)C)cc1
inactive: NCI-H23 lung 27.8% | NCI-H226 lung 57.6% | NCI-H322M lung 44.6% | HOP-62 NSCLC 29.4% | NCI-H460 lung 12.1% | HOP-92 NSCLC 47.9% | 786-0 renal 48.8%
active: NCI-H522 lung 2.43% | COLO 205 colon 6.54%

COc1ccc(-c2nnc(N3CCN(C(=O)CN4CCN(c5ccc(Cl)cc5)CC4)CC3)nc2-c2ccc(OC)cc2)cc1
inactive: NCI-H23 lung 68.1% | NCI-H226 lung 73.6% | NCI-H322M lung 92.7% | HOP-62 NSCLC 88.4% | NCI-H460 lung 46.8% | HOP-92 NSCLC 80.3% | NCI-H522 lung 69.8% | 786-0 renal 70.8% | COLO 205 colon 59.2%

CCCCCCCCCCCCCC[n+]1ccc(C)cc1
inactive: NCI-H226 lung 31.7%
active: NCI-H23 lung -19% | NCI-H322M lung 5.57% | HOP-62 NSCLC -39.2% | NCI-H460 lung -74.1% | HOP-92 NSCLC -49.7% | NCI-H522 lung -11.8% | 786-0 renal -3.94% | COLO 205 colon -89.9%

COc1cc(C(c2c[nH]c3ccccc23)N2CCCC2)ccc1OCc1ccccc1 (stereo not given)
inactive: NCI-H23 lung 82% | NCI-H226 lung 80.1% | NCI-H322M lung 72.7% | HOP-62 NSCLC 90.3% | NCI-H460 lung 98.9% | HOP-92 NSCLC 12.7% | NCI-H522 lung 71.1% | A549/ATCC NSCLC 94.5% | 786-0 renal 87.4% | COLO 205 colon 104%

Oc1ccc(Cn2cc3c(c2-c2ccccc2)CCc2cnoc2-3)cc1
inactive: NCI-H23 lung 92.8% | NCI-H226 lung 96.4% | NCI-H322M lung 116% | HOP-62 NSCLC 99.2% | NCI-H460 lung 105% | HOP-92 NSCLC 79.2% | NCI-H522 lung 84.5% | 786-0 renal 92.9% | COLO 205 colon 98%

COc1ccc2nc(C)cc(Nc3ccc(Cl)cc3)c2c1
inactive: NCI-H23 lung 104% | NCI-H226 lung 99.9% | NCI-H322M lung 95.1% | HOP-62 NSCLC 104% | NCI-H460 lung 91.8% | HOP-92 NSCLC 156% | NCI-H522 lung 105% | 786-0 renal 109% | COLO 205 colon 107%

Cn1cnc([N+](=O)[O-])c1Sc1nnc(-c2ccccc2)c(-c2ccccc2)n1
inactive: NCI-H23 lung 79.5% | NCI-H226 lung 77.1% | NCI-H322M lung 102% | HOP-62 NSCLC 97.3% | NCI-H460 lung 113% | HOP-92 NSCLC 71.1% | NCI-H522 lung 85.4% | 786-0 renal 85.4% | COLO 205 colon 90.2%

c1ccc(COCC[P+](c2ccccc2)(c2ccccc2)c2ccccc2)cc1
active: NCI-H23 lung -10.1% | NCI-H460 lung 3.37% | HOP-92 NSCLC -29.9% | NCI-H522 lung -9.64% | COLO 205 colon -41.2%
inactive: NCI-H226 lung 28.5% | NCI-H322M lung 10.4% | HOP-62 NSCLC 22.1% | 786-0 renal 16.9%

Cc1ccc2nc(-c3ccc(OCC(=O)N=Nc4c(O)[nH]c5ccccc45)cc3)[nH]c2c1
inactive: NCI-H23 lung 94.9% | NCI-H226 lung 92.6% | NCI-H322M lung 91.3% | HOP-62 NSCLC 104% | HOP-92 NSCLC 81.9% | NCI-H522 lung 79.4% | 786-0 renal 36.1% | COLO 205 colon 58.4%
active: NCI-H460 lung -13.4%

COc1ccc(C2=Cc3ccc(OC(C)=O)cc3OC2)cc1
inactive: NCI-H23 lung 95.9% | NCI-H226 lung 91.1% | NCI-H322M lung 92.3% | HOP-62 NSCLC 109% | NCI-H460 lung 103% | HOP-92 NSCLC 91.8% | NCI-H522 lung 75.4% | 786-0 renal 100% | COLO 205 colon 110%

CC(=O)OCC(COC(C)=O)(COC(C)=O)COC(C)=O
inactive: NCI-H23 lung 102% | NCI-H226 lung 93.5% | NCI-H322M lung 99.5% | HOP-62 NSCLC 102% | NCI-H460 lung 104% | HOP-92 NSCLC 105% | NCI-H522 lung 99.4% | 786-0 renal 112% | COLO 205 colon 109%

O=C/C=C/c1ccc([N+](=O)[O-])cc1Cl
inactive: NCI-H23 lung 94% | NCI-H226 lung 108% | NCI-H322M lung 89.1% | HOP-62 NSCLC 99.9% | NCI-H460 lung 112% | HOP-92 NSCLC 95.1% | NCI-H522 lung 89.5% | A549/ATCC NSCLC 98.7% | 786-0 renal 105% | COLO 205 colon 108%
